# In the supplement of paper PMC8728848:
# This excerpt belongs to a sample that is enriched for the strongest signals.
# Columns and labels:
# Assay in all cases: glycan array binding signal (z-score within array); higher = stronger binding
# Conditions in all cases: glycan notation: IUPAC condensed, linker removed; mutation: E227A
# [1] = biological target: GalNAc4S6S(b1-4)GlcNAc
# Summary of the method: (§1)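 Glycan array data were curated from 3228 arrays in the Consortium for Functional Glycomics database and kept only where the protein sequence was available. Glycan names were converted to IUPAC-condensed notation, and columns mapping to the same glycan were averaged. The binding signal is a within-array Z-score, averaged across arrays of the same protein sequence at different concentrations or buffers and across linkers. Negative Z-scores can be read as non-binding.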
# [2] = biological target: Glc(a1-6)Glc(a1-6)Glc
# Summary of the method: as §1
# [3] = biological target: GlcNAc(a1-4)Gal(b1-4)GlcNAc
# Summary of the method: as §1
# [4] = biological target: GlcNAc(a1-4)Gal(b1-4)GlcNAc(b1-3)Gal(b1-4)Glc
# Summary of the method: as §1
# [5] = biological target: GlcNAc(b1-2)Man(a1-3)[GlcNAc(b1-2)Man(a1-6)]Man(b1-4)GlcNAc(b1-4)GlcNAc
# Summary of the method: as §1
# [6] = biological target: GlcNAc(b1-3)Fuc
# Summary of the method: as §1
# [7] = biological target: GlcNAc(b1-3)Gal(b1-3)GalNAc
# Summary of the method: as §1
# [8] = biological target: GlcNAc(b1-3)Gal(b1-4)GlcNAc(b1-3)Gal(b1-4)GlcNAc(b1-2)[GlcNAc(b1-3)Gal(b1-4)GlcNAc(b1-3)Gal(b1-4)GlcNAc(b1-6)]Man(a1-6)[GlcNAc(b1-3)Gal(b1-4)GlcNAc(b1-3)Gal(b1-4)GlcNAc(b1-2)Man(a1-3)]Man(b1-4)GlcNAc(b1-4)[Fuc(a1-6)]GlcNAc
# Summary of the method: as §1
# [9] = biological target: GlcNAc(b1-3)Gal(b1-4)GlcNAc(b1-6)[GlcNAc(b1-3)Gal(b1-3)]GalNAc
# Summary of the method: as §1
# [10] = biological target: GlcNAc(b1-3)GalNAc
# Summary of the method: as §1
# [11] = biological target: Man(a1-2)Man(a1-3)[Man(a1-2)Man(a1-6)]Man
# Summary of the method: as §1
# [12] = biological target: Man(a1-2)Man(a1-3)[Man(a1-6)]Man(a1-6)[Man(a1-2)Man(a1-3)]Man(b1-4)GlcNAc(b1-4)GlcNAc
# Summary of the method: as §1
# [13] = biological target: Man(a1-3)[Man(a1-6)]Man(a1-6)[Man(a1-3)]Man
# Summary of the method: as §1
# [14] = biological target: Neu5Ac(a2-3)Gal(b1-3)[Fuc(a1-4)]GlcNAc
# Summary of the method: as §1
# [15] = biological target: Neu5Ac(a2-3)Gal(b1-3)]Neu5Ac(a2-3)Gal(b1-4)]GlcNAc
# Summary of the method: as §1
# [16] = biological target: Neu5Ac(a2-3)Gal(b1-4)GlcNAc(b1-3)Gal(b1-4)GlcNAc(b1-3)Gal(b1-4)GlcNAc
# Summary of the method: as §1
# [17] = biological target: Neu5Ac(a2-3)Gal(b1-4)[Fuc(a1-3)]GlcNAc(b1-3)GalNAc
# Summary of the method: as §1
# [18] = biological target: Neu5Ac(a2-3)Gal(b1-4)[Fuc(a1-3)]GlcNAc(b1-6)[Neu5Ac(a2-3)Gal(b1-3)]GalNAc
# Summary of the method: as §1
# [19] = biological target: Neu5Ac(a2-6)Gal(b1-4)GlcNAc(b1-2)Man(a1-3)Man(b1-4)GlcNAc(b1-4)GlcNAc
# Summary of the method: as §1
# [20] = biological target: Neu5Ac(a2-6)Gal(b1-4)GlcNAc(b1-2)Man(a1-6)[Man(a1-3)]Man(b1-4)GlcNAc(b1-4)GlcNAc
# Summary of the method: as §1
# [21] = biological target: Neu5Ac(a2-6)Gal(b1-4)GlcNAc(b1-3)Gal(b1-4)GlcNAc(b1-6)[Gal(b1-3)]GalNAc
# Summary of the method: as §1
# [22] = biological target: Neu5Ac(a2-8)Neu5Ac(a2-8)Neu5Ac(a2-3)[Gal(b1-3)GalNAc(b1-4)]Gal(b1-4)Glc
# Summary of the method: as §1
binder,measurement,setting,value
"Epa1-NP-mutant-E227A (Candida glabrata), Q6VBJ0 (protein) MILNPALFLNKCVCIYTTLILLLLTNGGYATSSNDISLASKDPTTFPLGCSPDITTPKKGLSMELYSYDFRKKGSYPCWDAAYLDPNYPRTGYKSHRLLAKVDGVTGNINFYYHATKGCTPQLGHLPASYNYPKPLTMTNFTMLLYGYFRPKVTGFHTFTISADDLLFVNFGAGNAFDCCRRDSSADHFGNYQAYAIWGSKTAKDELTVHLDAGVYYPIRLFYNNRAYDGALSFTFKTESNENTVSDFSEYFFSLDDTEEGCPGLISYDSSCASVKTSKIIGIDYHTETPNENLVPITKTIYHLGIPCTGTTTTPLCGSGFYDPLANKCVTINTSSTSSVTKTTSHTTSKEVSFHSSISSQKTLIPKSIPSPYGPIKSQSIPTEMETSSEISSSEYAFSDVISTPSHSPYTKKHSSLNSSSYTSTVIHSLTSYSISQGIFSTSLSEQNITSKSSTDKFSTATSMSNNITQSSIIISQFSTNNENYTTTSMHTSSDKISTETLNNSISTTTSILFSNSSTILKNNTTIISSDKDTHYHPVNPTIVCSTNKTEIICASITQPSISNSNNHWSSSVLKFNSTTVRSTLPSSAGSNETSINVPFSSSTESNTSTSSTSTSNSKMVRSTLPSSAGSNETSISVPFSSSTESNTSTSSTSTSNSKMVRSTLPSSAGSNETSINVPFSSSTESNTSTSSTSTSNSKTVRSTPFSSAGIIMTSLSQRNNKSASSYASSNSKCYNTADSCRKVHSTPSYLLTSSYTSEGVDYDCSLVSTKLKINDTNCVNNKHTTKSCLKTSVTTTIPTLEIKTARKSSSNTIGLHSYPTSSPNKSISSAPIIGYISSFKTIKTASPSYQTSDLTTITTITSLNNPGSTAVENTHESNDKSRKTSSNDISSKHSVIKETKDAVESSNKSHQTNTLKCSSIIIASSSHNSYESLGGTTLTLTLSKVYSPQNNDTLPFLEISEVNPSRTVLPESSKMMQYLTSTEERNKTARNTIATNIVSISTFHFEGEGNAIRMGYTQLLLMLIGIIVMNIGT",glycan array binding signal (z-score),[1],-0.197
same,glycan array binding signal (z-score),[2],-0.201
same,glycan array binding signal (z-score),[3],-0.198
same,glycan array binding signal (z-score),[4],-0.194
same,glycan array binding signal (z-score),[5],-0.191
same,glycan array binding signal (z-score),[6],-0.185
same,glycan array binding signal (z-score),[7],-0.176
same,glycan array binding signal (z-score),[8],-0.163
same,glycan array binding signal (z-score),[9],-0.207
same,glycan array binding signal (z-score),[10],-0.214
same,glycan array binding signal (z-score),[11],-0.166
same,glycan array binding signal (z-score),[12],-0.198
same,glycan array binding signal (z-score),[13],-0.196
same,glycan array binding signal (z-score),[14],-0.197
same,glycan array binding signal (z-score),[15],-0.213
same,glycan array binding signal (z-score),[16],-0.202
same,glycan array binding signal (z-score),[17],-0.12
same,glycan array binding signal (z-score),[18],-0.16
same,glycan array binding signal (z-score),[19],-0.2
same,glycan array binding signal (z-score),[20],-0.2
same,glycan array binding signal (z-score),[21],0.553
same,glycan array binding signal (z-score),[22],-0.194
